# Laboratory results published in ChEMBL document CHEMBL3988442, “University of Dundee, Small-Polar-MMV Screening Library” (2021).
# Target: T1, Methionyl-tRNA synthetase, putative (Leishmania donovani (strain BPK282A1)) (UniProt E9BF75)
# T1 sequence (whole entry): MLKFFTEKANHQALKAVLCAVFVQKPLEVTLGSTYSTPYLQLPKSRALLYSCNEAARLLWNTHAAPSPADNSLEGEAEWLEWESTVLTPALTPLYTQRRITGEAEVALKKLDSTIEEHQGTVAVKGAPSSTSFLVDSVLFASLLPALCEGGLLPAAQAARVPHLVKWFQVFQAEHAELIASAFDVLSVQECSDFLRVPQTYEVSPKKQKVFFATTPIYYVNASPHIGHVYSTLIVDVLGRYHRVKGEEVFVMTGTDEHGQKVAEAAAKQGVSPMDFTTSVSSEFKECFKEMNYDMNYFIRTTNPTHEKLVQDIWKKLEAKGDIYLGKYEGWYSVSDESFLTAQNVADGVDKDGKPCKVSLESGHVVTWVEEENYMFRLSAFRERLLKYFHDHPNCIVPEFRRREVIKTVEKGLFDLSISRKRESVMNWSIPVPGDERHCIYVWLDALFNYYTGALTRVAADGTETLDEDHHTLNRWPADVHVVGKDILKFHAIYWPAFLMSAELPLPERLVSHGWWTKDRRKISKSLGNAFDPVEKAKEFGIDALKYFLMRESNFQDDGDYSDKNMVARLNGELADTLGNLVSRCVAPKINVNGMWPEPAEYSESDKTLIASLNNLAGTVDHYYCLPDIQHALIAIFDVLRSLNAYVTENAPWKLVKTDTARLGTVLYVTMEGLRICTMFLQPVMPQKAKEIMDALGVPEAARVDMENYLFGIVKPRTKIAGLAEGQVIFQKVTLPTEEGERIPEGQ
# Assay: Leishmania donovani Methionine tRNA synthetase (LdMetRS):v7. Dose response assay
# Format: functional
# Parameters: conc 80 nM, time 150 minutes
smiles,measurement,setting,value
CCN(CCN(C)C)c1nc(CCN)nc2sc(C)c(C)c12,PXC50,"BOTTOM 1.153434253, HILLSLOPE 1.801290913, MAX_EFFECT 65.59139785, TOP 100.0",4.17
same,PXC50,"BOTTOM 3.323089956, HILLSLOPE 2.865245269, MAX_EFFECT 53.13531353, TOP 100.0",4.01
same,PXC50,"BOTTOM 7.056148009, HILLSLOPE 0.845689164, MAX_EFFECT 65.90909091, TOP 100.0",4.25
same,PXC50,"BOTTOM 9.733141468, HILLSLOPE 1.108067768, MAX_EFFECT 69.89795918, TOP 94.34728341",4.35
same,PXC50,"BOTTOM -2.908093481, HILLSLOPE 0.556623138, MAX_EFFECT 55.79710145, TOP 100.0",4.03
CC(C)c1nc2c(n1C)CCN(Cc1nc(-c3cccnc3)no1)C2,PXC50,"BOTTOM 2.671185226, HILLSLOPE 0.615272847, MAX_EFFECT 58.33333333, TOP 100.0",4.04
same,PXC50,MAX_EFFECT 45.45454545,< 4
same,PXC50,MAX_EFFECT 45.58058925,< 4
same,PXC50,MAX_EFFECT 47.65100671,< 4
same,PXC50,MAX_EFFECT 48.17658349,< 4
CC(C)c1nc(CNC2CCCN(c3cccnn3)C2)no1 (stereo not given),PXC50,"BOTTOM -4.804668592, HILLSLOPE 1.43236327, MAX_EFFECT 76.8115942, TOP 100.0",4.38
same,PXC50,"BOTTOM -10.26857321, HILLSLOPE 1.286287287, MAX_EFFECT 68.70748299, TOP 100.0",4.3
same,PXC50,MAX_EFFECT 0.790513834,< 4
same,PXC50,MAX_EFFECT 4.444444444,< 4
same,PXC50,MAX_EFFECT 61.12084063,< 4
